Screening results: PubChem BioAssay, National Center for Advancing Translational Sciences (NCATS)
Only some compounds are listed: those with a hit (about 1.8% of all), similar ones and a draw of the others.
GLP1R inv ag: GLP-1 receptor (human) inverse agonism; HEK293 GLP-1R CRE-luciferase, luminescence, 24 h; GLP-1R form is constitutively active; 410,000 tested, 1.6% active; P43220; Potency, µM (titrated, usually from 38.3 µM), for the others: top-dose activity change, negative = inhibition, usual class: inhibitors; further: potency means the concentration at half of the fitted maximal effect; on the % scale 0 is the no-effect control and ±100 the full control effect; nearly all actives have a fitted effect of over 55% in size
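Using stably transfected HEK293 (constitutively active GLP-1R, cAMP-luciferase reporter), compounds were incubated 24 hr and luciferase measured by luminescence.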
HEK293 tox: cytotoxic in the GLP-1 receptor inverse agonist counter-screen; AID 624418; Potency, µM (highest dose often 38.3 µM), for the others: at the top dose activity change, negative = inhibition, usual class: inhibitors; HEK293 cAMP-luciferase reporter cells, luminescence, 24 h; 410,000 tested, 0.13% active;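 further: loss of luciferase light is scored as toxicity; potency means the concentration at half of the fitted maximal effect; on the % scale 0 is the no-effect control and ±100 the full control effect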
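Quantitative HTS format, 1536 wells, 200 cells/uL seeded. Compounds: 23 nL, 24 h, 37 °C. Detection: luciferase reagent, luminescence at 12 min RT; decreased signal taken as cytotoxic.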
PTHR1 ag: agonists of human PTHR1 parathyroid hormone receptor; Q03431; HEK293 GP2 PTHR1 cells, GloSensor cAMP luminescence, 1 h; Potency, µM (highest dose often 115 µM), for inactives: top-dose activation, most hits filed as activators; 410,000 tested, 0.075% active; further: potency means the concentration at half of the fitted maximal effect; nearly all actives have a fitted effect of over 55% in size
Target sequence (Q03431 whole entry, looked up): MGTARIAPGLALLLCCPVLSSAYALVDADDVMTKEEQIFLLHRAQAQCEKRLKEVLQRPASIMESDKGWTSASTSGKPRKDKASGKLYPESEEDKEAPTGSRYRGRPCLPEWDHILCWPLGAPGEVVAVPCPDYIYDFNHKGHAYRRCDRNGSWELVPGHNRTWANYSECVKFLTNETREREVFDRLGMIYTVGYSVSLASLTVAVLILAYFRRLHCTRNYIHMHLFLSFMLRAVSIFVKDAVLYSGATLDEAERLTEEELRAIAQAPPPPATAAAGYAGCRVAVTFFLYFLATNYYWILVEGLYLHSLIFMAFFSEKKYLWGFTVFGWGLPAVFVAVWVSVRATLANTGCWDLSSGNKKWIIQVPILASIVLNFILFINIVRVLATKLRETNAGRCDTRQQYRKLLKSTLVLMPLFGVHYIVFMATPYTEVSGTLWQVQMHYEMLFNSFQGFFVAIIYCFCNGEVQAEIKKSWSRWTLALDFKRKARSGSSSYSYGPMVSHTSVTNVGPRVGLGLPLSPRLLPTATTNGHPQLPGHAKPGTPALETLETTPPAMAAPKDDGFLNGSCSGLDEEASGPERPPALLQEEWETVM
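HEK-293-derived GP2 cells expressing PTHR1 and a GloSensor cAMP reporter, 3,000/well, plated overnight, given luciferin plus IBMX (each 0.5 mM as added) for 1 h at 37 °C, then compound for 1 h at 37 °C. Luminescence was read after 15 min at room temperature.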
GLP1R ag: GLP-1 receptor (human) agonism; P43220; HEK293 GLP-1R CRE-luciferase, luminescence, 4-6 h; cells express a hypersensitive GLP-1R form; Potency, µM (highest dose often 45.6 µM), inactives show at the top dose activation, hits mostly activators; 380,000 tested, 0.007% active; AID 624172; further: potency means the concentration at half of the fitted maximal effect; % of control where 0% means no effect
TSHR antagonist: antagonists of human thyroid stimulating hormone receptor. P16473. TSHR-expressing cells, TSH-stimulated cAMP HTRF, 2 h; active compounds read low. activity change, negative = inhibition, % at 11.5 µM. 330,000 tested, 0.2% active. AID 504810;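 active means activity change below a set negative limit, meaning inhibition stronger than a set level, cut at about -70% in these data; inconclusive means activity change between two set negative limits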; further: on the % scale 0 is the no-effect control and ±100 the full control effect
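Freshly harvested TSHR cells receive pin-tooled compound, then EC80 TSH at 4nM final. After 2 hours at 37 deg C, antibody in lysis buffer and cAMP-d2 are added; 30 minutes at ambient temperature precede the HTRF read.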
* marks the source's active call; other numbers are inactive results; [ ] = dose if it differs, or a comment. Unless noted, the call rests on the fitted dose curve; in most records, active means well fitted curve in the direction sought with a large enough effect; inconclusive means small, poorly fitted or top-dose-only effect, or another doubt; inactive means no such curve, though single readings can be large; an effect the other way counts as inactive or inconclusive.

`CCOc1ccc(-c2nc(SCC(=O)NCCOC)c(-c3ccc(OC)c(OC)c3)[nH]2)cc1` gave GLP1R inv ag -13.3%, HEK293 tox -1.6% and PTHR1 ag inactive.
Screening CN(C)c1ccc(C=Nc2ccc(N(C)C)cc2)cc1 returned GLP1R inv ag inconclusive, HEK293 tox -28.3%, PTHR1 ag -13.4%, GLP1R ag -16.4% and TSHR antagonist -39.4.
For Cc1cc(=O)n2c(nc3ccccc32)[nH]1 the results were GLP1R inv ag 103.1%, HEK293 tox 17.0%, PTHR1 ag 31.6µM*, GLP1R ag 12.4% and TSHR antagonist -3.7.
Screening Cc1ccc(CN2CCc3c(OCc4ccc(F)cc4)cccc3C2=O)cc1 returned GLP1R inv ag 4.47µM*, HEK293 tox 12.1%, PTHR1 ag -35.8%, GLP1R ag 13.3% and TSHR antagonist -40.0.
`O=C(NCC(c1cccs1)N1CCOCC1)c1cn(-c2ccccc2)nc1-c1ccc(Cl)cc1` (centres undefined) gave GLP1R inv ag -16.4%, HEK293 tox 8.5%, PTHR1 ag inactive, GLP1R ag -8.5% and TSHR antagonist 0.7.
CCOc1ccc(CCN2C(=S)N([C@@H](CC(C)C)CN3CCCC3CN3C(=S)NC[C@@H]3Cc3ccc(O)cc3)C[C@@H]2Cc2ccccc2)cc1 (some centres undefined) was read as GLP1R inv ag 11.2µM*, HEK293 tox 0.6%, PTHR1 ag inactive and GLP1R ag -0.6%.
CCOc1ccc(NC(=S)N2CCC(c3ccc(C)cc3)C2)cc1 (centres undefined) was read as GLP1R inv ag 10µM*, HEK293 tox -13.5%, PTHR1 ag -7.0%, GLP1R ag 5.2% and TSHR antagonist 0.6.
C#C[C@@]1(O)CC[C@@H]2[C@H]3CCC4=C/C(=N\O)CC[C@H]4[C@@H]3CC[C@]21CC was read as GLP1R ag 19.4%.
Screening CCOc1ccc(CCN2C(=S)N([C@@H](CC(C)C)CN3CCCC3CN3C(=S)NC[C@@H]3Cc3ccc(O)cc3)C[C@@H]2CC(C)C)cc1 (some centres undefined) returned GLP1R inv ag 10µM*, HEK293 tox -4.5%, PTHR1 ag inactive and GLP1R ag 8.7%.
Screening COC(=O)CSc1nnc(-c2cccc(O)c2)o1 returned GLP1R inv ag 6.1%, HEK293 tox 11.4% and PTHR1 ag inactive.
COc1ccc2c(c1)c1nc3ccccc3nc1n2CCn1c(=O)oc2ccccc21 was read as GLP1R inv ag -2.8%, HEK293 tox 2.7%, PTHR1 ag 0.398µM*, GLP1R ag -10.5% and TSHR antagonist 23.8.
For O=C(CSc1nnc(-c2ccc(Cl)cc2)n1Cc1ccco1)NCc1ccc2c(c1)OCO2 the results were GLP1R inv ag 10µM*, HEK293 tox -14.7%, PTHR1 ag inconclusive and GLP1R ag -2.8%.
`COc1cc(C)ccc1NC(=O)Cc1csc(NC(=O)Nc2ccccc2OC)n1` gave GLP1R inv ag 10µM*, HEK293 tox inconclusive, PTHR1 ag -17.5%, GLP1R ag 1.7% and TSHR antagonist -11.5.
Screening O=C1Nc2ccccc2/C1=N\N=C\c1ccc(O)c(O)c1 returned GLP1R inv ag 25.0%, HEK293 tox 11.2µM*, PTHR1 ag -31.7%, GLP1R ag 15.2% and TSHR antagonist -6.5.
Screening CCOC(=O)C1CCCN(C(=O)COc2ccc(C(=O)c3ccccc3)cc2)C1 (centres undefined) returned GLP1R inv ag 1.58µM*, HEK293 tox -9.1%, PTHR1 ag inactive, GLP1R ag 9.0% and TSHR antagonist -25.6.
Screening Cc1ccccc1C(=O)N1CCC(C(=O)Nc2nc3ccc(F)cc3s2)CC1 returned GLP1R inv ag 10µM*, HEK293 tox -5.1%, PTHR1 ag -35.1%, GLP1R ag -7.0% and TSHR antagonist -9.9.
For CN(CCOc1ccc(Cl)cc1)C(=O)c1cccc(S(=O)(=O)N2CCN(c3ccc(F)cc3)CC2)c1 the results were GLP1R inv ag 3.98µM*, HEK293 tox -4.6%, PTHR1 ag -11.8% and GLP1R ag 13.6%.
`CC(Nc1nc(N2CCNCC2)nc2ccccc12)c1ccccc1` (centres undefined) gave GLP1R inv ag 11.2µM*, HEK293 tox inconclusive, PTHR1 ag -15.8%, GLP1R ag -0.2% and TSHR antagonist -12.2.
Screening C=CC[C@H](CC(=O)N(CCO)Cc1ccccc1)C(=O)N[C@H](COC(=O)[C@@H](CC=C)Cc1ccc(F)cc1)C(C)(C)C returned GLP1R inv ag 10µM*, HEK293 tox -25.2%, PTHR1 ag -32.1%, GLP1R ag -0.4% and TSHR antagonist -45.8.
